This is part of a sample that, as a whole, favours compounds with a hit. Of some 79,000 tested, about 15% had one in any assay. No stated cut-off is given here; in the data, active means growth inhibition above about 70%; inactive means the rest. Where a SMILES comes first, the peptide text is derived from it. [ ]: non-standard residue; d: D form. The star is where a group is joined. Phe(4-NO2) = N[CH](Cc1ccc([N+](=O)[O-])cc1)C(=O)O; Boc = CC(C)(C)OC(=O)*; OtBu = CC(C)(C)O*
What was measured:
[1] = NCI Yeast Anticancer Drug Screen. Data for the rad50 strain (AID 155);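 further: 0% = growth of vehicle-only cultures of the same strain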; settings: S. cerevisiae rad50 strain growth inhibition; at 50.0 µM; hits give high values
How it was run: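 Vehicle-treated cultures provide the reference for the growth inhibition reported for compound-exposed, repair-deficient yeast.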

[2] = NCI Yeast Anticancer Drug Screen. Data for the mec2-1 strain (AID 157); settings: S. cerevisiae mec2-1 strain, at 50.0 µM, hits give high values
How it was run: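 Cells of the genetically defined mec2-1 yeast strain are incubated with test compound. Inhibition of growth is calculated against vehicle-treated controls.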

[3] = NCI Yeast Anticancer Drug Screen. Data for the sgs1 mgt1 strain (AID 161);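 further: 0% = growth of cultures given vehicle only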; settings: S. cerevisiae sgs1 mgt1 strain, at 50.0 µM, hits give high values
How it was run: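 Mutant yeast exposed to compound; growth scored against vehicle-only wells.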

[4] = NCI Yeast Anticancer Drug Screen. Data for the cln2 rad14 strain (AID 165);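 further: 0% = growth equal to vehicle treated cultures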; settings: S. cerevisiae cln2 rad14 strain, at 50.0 µM, hits give high values
How it was run: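 The screen exposed genetically defined yeast (cln2 rad14) to test compounds and scored growth inhibition relative to vehicle-treated controls.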

[5] = NCI Yeast Anticancer Drug Screen. Data for the bub3 strain (AID 167); settings: S. cerevisiae bub3 mutant strain, at 50.0 µM, hits give high values
How it was run: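 Mutant yeast screening strain plus compound; vehicle-treated cultures serve as the 0% inhibition reference.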

[6] = NCI Yeast Anticancer Drug Screen. Data for the mlh1 rad18 strain (AID 175); settings: S. cerevisiae mlh1 rad18 strain growth inhibition; at 50.0 µM; hits give high values
How it was run: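 Compound-treated yeast growth, normalised to vehicle controls. Strain bears defined DNA repair mutations.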

Measured: growth inhibition

CCOC(=O)CC1CC(C)(C(=O)OCC)C(=O)CC1=O (stereo not given)
inactive: [1] -21.1% | [2] -4.9% | [3] -11% | [4] 8.35% | [5] 7.5% | [6] 0%

Cc1cccc2cc3ccc4ccccc4c3cc12
inactive: [1] 29.7% | [2] 13.8% | [3] 21.9% | [4] 14.8% | [5] 4.1% | [6] 20.6%

CN(C)C(=S)/N=c1\ssc(=S)n1Cc1ccccc1
inactive: [1] -10.4% | [2] -24.9% | [3] -4.55% | [4] 16.4% | [5] -17.9% | [6] -86.5%

COc1ccc(Cl)cc1NC(=O)O/N=C(\Cl)C(C)C
inactive: [1] -3.65% | [2] 7.55% | [3] 10.9% | [4] 16.2% | [5] 24.9% | [6] -74.3%

CCOCCC(O)CC (stereo not given)
inactive: [1] 3.3% | [2] -31.2% | [3] -4.9% | [4] 17.7% | [5] 9.8% | [6] 14%

Cc1c(/C=C\C(=O)c2ccccc2)c2ccccc2n1C
inactive: [1] 12.7% | [2] -18.6% | [3] 2.2% | [4] -21.6% | [5] -15.2% | [6] 1.15%

CCOC(=O)c1n[nH]c(=S)[nH]c1=O
inactive: [1] -7.95% | [2] -1.8% | [3] -3.05% | [4] -16.9% | [5] 11.7% | [6] -14.9%

Cc1c(CCOC=O)c(=O)[nH]c2nncn12
inactive: [1] -15.5% | [2] -29.6% | [3] -18.3% | [4] 16.9% | [5] -9.65% | [6] 2.65%

CC(C)c1cccc(C(C)C)c1NC1=CC(=O)C(=O)c2ccccc21
inactive: [1] -7.25% | [2] 14.4% | [3] -16.8% | [4] -0.2% | [5] 4.85% | [6] -7.85%

O=C(Nc1cccc(Cl)c1)ON1C(=O)C2C(C1=O)C1(Cl)C(Cl)C(Cl)C2(Cl)C1(Cl)Cl (stereo not given)
inactive: [1] 0.4% | [2] 19.4% | [3] -15.8% | [4] -1.35% | [5] -24% | [6] -16.1%

CNCC1OC(OC)C2OC(C)(C)OC12 (stereo not given)
inactive: [1] -5.05% | [2] 5.1% | [3] 8.15% | [4] -25.5% | [5] -21.1% | [6] 5.05%

C=CCSc1ncnc2nc[nH]c12
inactive: [1] 7.9% | [2] -1.3% | [3] 1.55% | [4] -3.15% | [5] -0.45% | [6] 9.1%

Cc1nc(Nc2ccc(Cl)cc2)c2cnn(-c3ccccc3)c2n1
inactive: [1] 29.1% | [2] -7.2% | [3] -8% | [4] -35.9% | [5] 6.75% | [6] 26.9%

CN(C=O)c1ccccc1
inactive: [1] 3.6% | [2] 1.8% | [3] 6.15% | [4] 11.7% | [5] 2.05% | [6] 3.05%

CC(=O)NC(CCC(=O)OC(C)(C)C)C(=O)NC(CCC(=O)OC(C)(C)C)C(=O)NC(Cc1ccc([N+](=O)[O-])cc1)C(=O)NC(CCCCNC(=O)OC(C)(C)C)C(=O)NC(CCCCNC(=O)OC(C)(C)C)C(=O)NCC(=O)O (stereo not given) (Ac-E(OtBu)E(OtBu)[Phe(4-NO2)]K(Boc)K(Boc)G-OH; configuration not given here)
inactive: [1] -31.4% | [2] -19.4% | [3] -22.6% | [4] 13.4% | [5] -8.2% | [6] -27.3%

Nc1ccc(F)cc1
inactive: [1] -22.1% | [2] -1.5% | [3] -15.4% | [4] -19.6% | [5] -3.05% | [6] -31.9%

CSc1ccc(NC(=O)Nc2ccc(Nc3ccccc3)cc2)cc1
inactive: [1] -0.95% | [2] 29.8% | [3] 15.1% | [4] -11.9% | [5] 14.2% | [6] 23.3%

CNc1ccn(C2OC(CO)C(O)C2O)c(=O)n1 (stereo not given)
inactive: [1] -9.5% | [2] -7.5% | [3] -2.05% | [4] 11.9% | [5] 10.1% | [6] 8.25%

Nc1ncnc2c1nnn2CC(O)CO (stereo not given)
inactive: [1] -36% | [2] -19.2% | [3] -17.4% | [4] -25.5% | [5] -2.9% | [6] 5.2%

O=C(O)c1cccc(SS(=O)(=O)c2cccc(C(=O)O)c2)c1
inactive: [1] -18.4% | [2] -13.4% | [3] -10.1% | [4] 9.45% | [5] 7.5% | [6] -7.45%

Source: PubChem BioAssay (NCI)
